High-throughput results (PubChem BioAssay)
Most compounds without a hit are left out; they make up all but 4.2% or so of the library.
TRPV1 potentiator: human TRPV1 potentiation | Q8NER1 | TRPV1-expressing cells, Fluo-8 calcium influx, capsaicin EC20 potentiation | potentiation, % at 8.33 µM | actives 0.02% (n = 320,000); in the data active = potentiation above about 80%; inconclusive = between about 30% and that limit
Target sequence (Q8NER1 whole entry, looked up): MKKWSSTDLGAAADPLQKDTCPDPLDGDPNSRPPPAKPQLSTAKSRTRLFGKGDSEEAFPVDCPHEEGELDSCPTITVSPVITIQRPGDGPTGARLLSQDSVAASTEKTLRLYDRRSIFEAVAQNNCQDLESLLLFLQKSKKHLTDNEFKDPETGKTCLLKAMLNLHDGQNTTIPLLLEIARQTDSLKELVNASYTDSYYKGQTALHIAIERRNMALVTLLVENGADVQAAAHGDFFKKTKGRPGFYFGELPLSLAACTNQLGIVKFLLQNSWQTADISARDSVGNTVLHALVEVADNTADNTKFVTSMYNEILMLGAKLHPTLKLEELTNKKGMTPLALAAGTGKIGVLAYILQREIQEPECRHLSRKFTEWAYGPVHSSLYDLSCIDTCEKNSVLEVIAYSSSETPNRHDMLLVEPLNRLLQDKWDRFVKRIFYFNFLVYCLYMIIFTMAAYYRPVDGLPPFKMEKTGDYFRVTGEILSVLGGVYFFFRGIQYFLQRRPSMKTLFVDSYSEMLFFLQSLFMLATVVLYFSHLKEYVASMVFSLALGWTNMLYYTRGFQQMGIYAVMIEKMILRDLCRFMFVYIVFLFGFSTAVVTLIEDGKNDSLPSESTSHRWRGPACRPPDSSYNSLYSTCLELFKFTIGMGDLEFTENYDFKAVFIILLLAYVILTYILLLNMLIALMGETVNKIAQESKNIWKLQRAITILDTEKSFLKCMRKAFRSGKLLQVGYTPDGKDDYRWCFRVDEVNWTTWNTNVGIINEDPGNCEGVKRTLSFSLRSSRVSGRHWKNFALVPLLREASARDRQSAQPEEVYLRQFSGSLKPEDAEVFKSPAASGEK
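Fluo-8 calcium influx in TRPV1-expressing cells, kinetic read (ex 480/em 520 nm). Compound added and read 3 min for agonist activity, followed by capsaicin at EC20 final and 2 min further read for enhancement.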
D1 ag: activates the human D1 dopamine receptor; P21728; AID 504660; activation, % at 2 µM; actives 1% (n = 360,000); HEK293 T-REx D1 cells, calcium flux, agonist mode; in the data active = activation above about 30%
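Tetracycline-induced HEK293 TREx D1 cells, force-coupled to calcium signalling, were dye-loaded with a no-wash calcium kit. Compound was pin-added after a 10 s baseline. Fluorescence was read kinetically at 1 cycle/s for 180 s, with calcium rises flagged as agonism.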
D1 potentiator: potentiators of human D1 dopamine receptor; actives 0.036% (n = 360,000); HEK293 TREx D1 cells, calcium flux, dopamine EC20 potentiation; potentiation, % at 10 µM; in the data active = potentiation above about 30%
TRPV1 ag: activates the human vanilloid receptor TRPV1 | actives 0.19% (n = 320,000) | activation, % at 8.33 µM | Q8NER1 | TRPV1-expressing cells, Fluo-8 calcium influx, agonist mode | AID 540275; in the data active = activation above about 80%; inconclusive = between about 30% and that limit
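TRPV1-expressing cells were cultured overnight at 35.5C and loaded with Fluo-8 calcium dye for 40 to 90 min at room temperature. After a 10 s baseline, compound was added and calcium influx was read kinetically for 3 min (ex 480/em 520 nm).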
D1 antag: blocks dopamine activation of the human D1 receptor; P21728; HEK293 TREx D1 cells, calcium flux, dopamine EC80; hits give low values; activity change, negative = inhibition, % at 10 µM; actives 3.2% (n = 360,000); AID 504652; in the data active = activity change below about -30%
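Inducible Hek293 Trex D1 cells (tetracycline, overnight, 30 C). Calcium dye 30–90 min RT. Antagonist mode: EC80 dopamine added after 180 s compound read.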
Each line names hits and unclear results; the compound was inactive in the other large screens.

CC(=O)CCC1CC(c2ccc(Cl)cc2)=NO1 (stereo unspecified)	none
Cc1cc(O)c(NC(=S)NC(=O)c2ccc(-c3ccc(Cl)cc3)o2)cc1C	D1 antag -34
COc1ccc(N2CCN(CCNC(=O)Nc3ccc([N+](=O)[O-])cc3OC)CC2)cc1	none
O=C(NC1CCN(Cc2ccc(Cl)c(Cl)c2)CC1)c1ccccc1	D1 antag -33
CN(C)CC(CCC(CN(C)C)C(=O)c1ccccc1)C(=O)c1ccccc1 (stereo unspecified)	none
COc1ccc(/C=C/C(=O)c2ccccc2)cc1Cn1nnc2ccccc21	D1 antag -31
COc1ccc(S(=O)(=O)Cc2ccc(C(=O)NCCc3ccc(S(N)(=O)=O)cc3)o2)cc1	D1 antag -35 (no result: TRPV1 potentiator, TRPV1 ag)
COc1ccccc1N1CC(C)(C)C(=O)N(C(=O)c2ccc(C)cc2)C1=S	TRPV1 ag inconclusive, D1 antag -45
C=CCN=c1scc(C)n1/N=C/c1ccc(O)c(O)c1	D1 antag -50
Cc1ccccc1CSc1ncc(CO)n1Cc1ccc(F)cc1	none (no result: TRPV1 potentiator, TRPV1 ag)
C=CCc1ccccc1OCCSc1nc(-c2cccs2)nc2cc(=O)[nH]n12	none (no result: TRPV1 potentiator, TRPV1 ag)
CC(C)(C)OC(=O)N1CCC(c2c(C(=O)NCc3ccco3)cnn2-c2ccc(F)cc2F)CC1	none (no result: TRPV1 potentiator, TRPV1 ag)
COC(=O)c1scc(C)c1NC(=O)c1ccccc1F	D1 antag -37
N#C/C(=C\Nc1ccc2c(c1)OCCO2)c1nc(-c2ccccc2)cs1	TRPV1 potentiator inconclusive, D1 antag -42
O=C(O)c1ccc(Cn2c(SCc3cc(=O)n4cc(Br)ccc4n3)nc3ccsc3c2=O)cc1	D1 antag -31
CCOC(=O)c1c(NC(=O)CSc2cn(CCNC(=O)c3ccccc3OC)c3ccccc23)sc2c1CCCC2	none (no result: TRPV1 potentiator, TRPV1 ag)
Clc1cccc(Cl)c1OCCCCN1CCCCC1	none
Cc1ccc(N(CC(=O)NCCSc2ccccc2)S(=O)(=O)c2ccc(F)cc2)cc1	D1 antag -31 (no result: TRPV1 potentiator, TRPV1 ag)
CC1Cc2cc(S(=O)(=O)CCC(=O)N3CCN(c4ccccc4)CC3)ccc2N1C(=O)C1CC1 (stereo unspecified)	D1 antag -31.3
COCCNC(=O)CSc1nc(-c2ccccc2C)nc2c1c(=O)n(C)c(=O)n2C	none (no result: TRPV1 potentiator, TRPV1 ag)
CCCCCCCCOC(=O)C[N+](C)(C)C/C=C(/C)Cl	none
NC(=O)[C@@H]1CC2(CC(c3cccc(NC(=O)COc4ccc(Cl)cc4)c3)=NO2)CN1C(=O)COc1ccc(Cl)cc1 (stereo partly specified)	none
NC(=O)C[n+]1cccc(CNC(=O)c2ccc(OC(F)F)cc2)c1	D1 antag -30
Cc1cc(N2CCCC(C(=O)Nc3ccc4c(c3)CCC4)C2)n2ncnc2n1 (stereo unspecified)	TRPV1 ag 93
O=C(NCc1ccccc1Cl)c1cnc2sc(N3CCOCC3)nn2c1=O	none (no result: TRPV1 potentiator, TRPV1 ag)
CC(C)OC(=O)CSc1nnc(-c2cccnc2)n1N	D1 antag -30.6
Cc1cc(C)cc(NC(=O)c2ccc(S(=O)(=O)C(F)F)cc2)c1	TRPV1 ag inconclusive
C#CCOCCOCCOCCNc1nc(N2CCN(C(=O)CCCCCCCCCCNC(=O)[C@@H](CCC(=O)O)n3cc(CCCCCN)nn3)CC2)nc(N2CCN(C(=O)CCCCCCCCCCNC(=O)[C@H]([C@@H](C)CC)n3cc(CCCCCN)nn3)CC2)n1	TRPV1 potentiator inconclusive, D1 potentiator 37
c1ccc(CN2CCC3(CC2)Nc2ccccc2CO3)cc1	TRPV1 potentiator inconclusive
COc1ccc(S(=O)(=O)c2cn(CC(=O)Nc3ccccc3)c3ccc(Cl)cc3c2=O)cc1	D1 antag -45 (no result: TRPV1 potentiator, TRPV1 ag)
COC(=O)CSc1cccc2c1C(=O)CC2c1ccccc1 (stereo unspecified)	D1 antag -33
Cc1c(Cl)cccc1NC(=O)CSc1nc(=O)n(Cc2ccccn2)c2c1CCC2	none (no result: TRPV1 potentiator, TRPV1 ag, D1 antag)
COc1ccccc1-n1cc(-c2ccc(Br)cc2)[nH]c1=S	none
CC(C)CCC1(CCNC(=O)c2cccs2)CCOC(C)(C)C1 (stereo unspecified)	TRPV1 ag 83
COc1ccc(-c2cn3cccnc3n2)cc1NC(=O)Cc1ccccc1	none (no result: TRPV1 potentiator, TRPV1 ag)
Oc1c(C(c2ccc(F)cc2)N2CCCC2)sc2nc(-c3ccco3)nn12 (stereo unspecified)	none (no result: TRPV1 potentiator, TRPV1 ag, D1 antag)
Cc1nc2ccc(NC(=O)c3ccc(S(=O)(=O)N(C)c4ccccc4)cc3)cc2s1	D1 antag -35
COc1ccccc1N1CCN(C(=O)CSc2ncnc3scc(-c4ccccc4)c23)CC1	none
CC1CCN(C(=O)c2ccc(COc3ccccc3Cl)o2)CC1	D1 antag -36
COc1ccc(CCNC(=O)c2cnn(-c3ccc(F)cc3)c2C2CCN(C(=O)OC(C)(C)C)CC2)c(OC)c1	none (no result: TRPV1 potentiator, TRPV1 ag)
CC(C)(C)c1ccc(C(=O)N2CCN(C(=O)c3ccco3)CC2)cc1	D1 antag -30
CCCCNC(=O)Cn1nc(N2CCN(c3ccccc3OC)CC2)ccc1=O	D1 antag -42.1 (no result: TRPV1 potentiator, TRPV1 ag)
Cc1cc(F)ccc1NC(=O)CCn1nc(C)c(S(=O)(=O)N2CCCCC2)c1C	none (no result: TRPV1 potentiator, TRPV1 ag)
Cc1ccc(Cl)cc1NC(=O)Nc1cccs1	D1 antag -63
CCc1ccc(N(CC)C(=O)Cn2c(=O)oc3ccccc32)cc1	none (no result: TRPV1 potentiator, TRPV1 ag)
CCOC(=O)/C(=N\Nc1ccc(C(C)=O)cc1)c1csc(Nc2ccccc2)n1	D1 ag 54
Cc1ccc(-c2nc(N)sc2CC(=O)OCC(=O)NC2CCCC(C)C2C)cc1 (stereo unspecified)	D1 antag -41
O=C(Nc1cccc(-n2cccn2)c1)C1CCCN(Cc2cc3ccccc3[nH]2)C1 (stereo unspecified)	none
CCc1ccc(/C=C2\SC(=S)N(CCC(=O)NCCCN3CCOCC3)C2=O)cc1	D1 antag -37
COc1ccc(N2CCN(CCNC(=O)Nc3ccc(C)c(Cl)c3)CC2)cc1	D1 ag 31
CCOCCCNC(=O)c1cc(Sc2cccc(Cl)c2)nc2ccccc12	D1 antag -60 (no result: TRPV1 potentiator, TRPV1 ag)
C=CCc1cccc2cc(-c3nc4ccc(C)cc4[nH]3)c(=O)oc12	D1 ag 65.7, D1 antag -41.9
COc1ccc2c(C)cc(C)nc2n1	D1 antag -33
CSc1ccccc1OCc1cc(C(=O)N2CCSCC2)no1	TRPV1 ag inconclusive
CNC(=S)/N=C/NOCc1ccc(Cl)cc1Cl	TRPV1 ag inconclusive, D1 antag -39
O=C(Nc1cc(S(=O)(=O)N2CCOCC2)ccc1Cl)c1cc2ccccc2o1	TRPV1 ag inconclusive, D1 antag -48
O=C(NCc1ccccc1Cl)c1ccccc1NC(=O)c1nsc2ccccc12	none (no result: TRPV1 potentiator, TRPV1 ag)
CCOc1ccc(-c2cc3c(=O)n(Cc4nc(-c5ccc(OC(C)C)cc5)oc4C)ccn3n2)cc1Cl	D1 antag -36.1 (no result: TRPV1 potentiator, TRPV1 ag)
Cc1ccc(Nc2cc(C)nc3ccc(C)cc23)cc1	D1 antag -33
CC(C)Cc1ccc(C(C)C(=O)Nc2ccccc2O)cc1 (stereo unspecified)	D1 ag 65, TRPV1 ag inconclusive
Cc1ccccc1-c1noc(-c2nnn(-c3ccccc3C)c2N)n1	none (no result: TRPV1 potentiator, TRPV1 ag)
CCN(CC)S(=O)(=O)c1ccc(N=Nc2c(N)[nH]c(=O)[nH]c2=O)cc1	D1 antag -41
CC(C)c1ccccc1NC(=S)NC1CCN(Cc2ccccc2)CC1	none
Cc1cc(C)c2c(n1)SCC(=O)N2CC(=O)Nc1cccc(C)c1C	none (no result: TRPV1 potentiator, TRPV1 ag)
